The record followed here is PubChem BioAssay (NCI).

This is part of a sample that, as a whole, favours compounds with a hit. Of some 83,000 tested, about 20% had one in any assay.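 Results are percent growth after 48 hours of single-concentration exposure. 100 means growth as in untreated cells, lower positive values show inhibition; negative values down to -100 show cell death.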 Values without a mark were called inactive. Activity calls are given as the source filed them. Rule for the calls: active = growth percent below 10; inactive = the rest.

Common to all, as to test: NCI-60 one-dose screen, 48 h (100 = growth as untreated, 0 = no growth, -100 = all killed)
What all share (settings): 10 µM

The subject of assay [1] is NCI-H23 lung.
The subject of assay [2] is NCI-H226 lung.
The subject of assay [3] is NCI-H322M lung.
The test system of assay [4] is HOP-62 NSCLC.
The test system of assay [5] is NCI-H460 lung.
The test system of assay [6] is NCI-H522 lung.
Assay [7] deals with A549/ATCC NSCLC.
Assay [8] concerns 786-0 renal.
For assay [9], the system named is COLO 205 colon.
For assay [10], the system named is DU-145 prostate.

Take `O=C1/C(=C\c2ccc(F)cc2)CN(C(=O)c2ccc([N+](=O)[O-])cc2)C/C1=C\c1ccc(F)cc1`: the growth is 49.3% in assay [1]; 38.2% in assay [2]; 76.3% in assay [3]; 32.9% in [4]; 68.4% in assay [5]; 46.9% in [6]. Besides, the growth is 52.9% in [7], 20.3% in assay [8], 38.8% in assay [9] and 25.5% in assay [10].

Regarding `CCN(CCCCCCCCCCN1CC(=O)N(CCCCCCCCCCN(CC)Cc2ccccc2OC)CC1=O)Cc1ccccc1OC`, the growth in assay [1] is -26.1% (active); in [2], -2.55% (active); in [3] it was 18.4%; in assay [4] it was -71.6% (active); in assay [5], -93.3% (active); in assay [6] it was -74% (active). Also, the growth was -48.8% (active) in assay [7], -72.5% (active) in assay [8], -91.6% (active) in assay [9] and -52.9% (active) in assay [10].

`CCCCCCCCCCCCCCCCCCOCC(COCCOCC[N+]1(CCCCCC(=O)[O-])CCCC1)Oc1ncccn1` (stereo not given): the growth in assay [1] was 46.5%; in assay [2], 56%; in assay [3] it was 101%; in assay [4], 21.3%; in assay [5], 23.7%; in assay [6], 12.9%. Besides, the growth in assay [7] was 51.2%; in [8], 52.8%; in assay [9] it was -17.2% (active); in assay [10], 77.6%.

As to `CC1(C)N=C(N)N=C(N)N1c1ccc(CCc2ccccc2)c(Cl)c1`, the growth is 21.4% in assay [1]; 32.4% in assay [2]; 28.7% in assay [3]; 26.3% in assay [4]; 10.1% in [5]; 1.84% (active) in [6]. Besides, the growth in assay [7] is 10.4%; in [8], 20.3%; in assay [9] it was 16%; in assay [10] it was 27.1%.

As to `CCN(CC)CCC(=O)Nc1cccc2c1C(=O)c1c(c(O)c3ccccc3c1O)C2=O`, the growth in assay [1] was 62%; in [2], 29%; in [3], 56.7%; in [4], 47.9%; in assay [5] it was 15.5%; in [6] it was 46.4%. Also, the growth in assay [7] was 33.7%; in assay [8], 4.91% (active); in assay [9], 51.3%; in assay [10] it was 51.2%.

`CSC1=NCCCC1`: the growth in [1] is 112%; in assay [2] it was 97.3%; in [3], 113%; in assay [4] it was 112%; in assay [5] it was 108%; in assay [6], 102%. Moreover, the growth was 102% in [7], 111% in assay [8], 113% in assay [9] and 118% in assay [10].

Regarding `Nc1c(C(=O)Nc2ccccc2)sc2nc3c(cc12)C(O)CCC3` (stereo not given), the growth in assay [1] is 37.1%; in assay [2], 74%; in assay [3] it was 46.1%; in assay [4] it was 24.6%; in assay [5], 11.8%; in assay [6], 7.09% (active). Further, the growth was 29.3% in assay [7], 57.6% in [8], -8.22% (active) in assay [9] and 5.47% (active) in assay [10].

For `COc1ccc(-n2c(SCc3cc(OC)c(OC)c(OC)c3)nc3ccc(C)cc3c2=O)cc1`, the growth in assay [1] was 69.2%; in assay [2] it was 73.4%; in [3], 80.3%; in assay [4], 65.2%; in assay [5], 73.8%; in assay [6], 39.4%. The growth was 51% in assay [7], 84.1% in [8], 32.7% in assay [9] and 94.9% in assay [10].

On to `CCOC(=O)N1C/C(=C/c2ccc(F)cc2)C(=O)/C(=C/c2ccc(F)cc2)C1`, for which the growth is 12.2% in assay [1]; -18.7% (active) in [2]; 53.9% in assay [3]; -12.9% (active) in assay [4]; 3.07% (active) in [5]; -52.4% (active) in assay [6]. Also, the growth is 22% in assay [7], -58.7% (active) in [8], 2.88% (active) in assay [9] and -6.4% (active) in [10].

Regarding `COc1ccc(-c2nc3sc(-c4ccccc4)c(-c4ccccc4)n3c2/C=C/C(=O)c2ccccn2)cc1`, the growth in assay [1] is 97.4%; in assay [2], 84%; in [3], 112%; in assay [4], 134%; in assay [5], 87%; in assay [6], 6.21% (active). The growth in assay [7] is 87.7%; in assay [8] it was 98.7%; in [9] it was 76.4%; in [10], 96.7%.

Take `COC(=O)c1ccc(=O)oc1`: the growth in [1] is 93%; in [2] it was 101%; in [3], 106%; in assay [4], 96.1%; in assay [5] it was 110%; in [6] it was 99.9%. The growth is 101% in [7], 99.4% in [8], 119% in assay [9] and 114% in assay [10].

Regarding `CCCCC/C=C/C(=O)CCc1ccc(O)c(OC)c1`, the growth in assay [1] is 89.2%; in assay [2] it was 87.8%; in assay [3], 106%; in assay [4] it was 107%; in [5], 97.3%; in assay [6], 60.8%. In addition, the growth in [7] is 82.6%; in assay [8] it was 91.1%; in assay [9], 108%; in [10], 76.9%.

Turning to `CN(C)CC(O)c1ccc2cc(Br)c3ccccc3c2c1` (stereo not given), the growth is 80.1% in [1]; 78.7% in assay [2]; 72.7% in assay [3]; 62.1% in [4]; 37% in [5]; 65.6% in assay [6]. Further, the growth in [7] was 57.1%; in assay [8] it was 54%; in [9], -67.8% (active); in assay [10] it was 70.7%.

Regarding `CC[C@H]1CCC/C=C/[C@@H]2C[C@H](O)C[C@H]2[C@H](O)/C=C/C(=O)O1`, the growth in assay [1] is -12.8% (active); in assay [2], -1.27% (active); in [3], -2.58% (active); in assay [4], 25.2%; in assay [5] it was 6.08% (active); in assay [6] it was -56.8% (active). Besides, the growth is 5.74% (active) in assay [7], -49% (active) in assay [8], -97.2% (active) in [9] and 3.43% (active) in [10].

In the case of `Cc1ccc(NC(=O)Nc2c(Cl)cccc2Cl)cn1`, the growth in assay [1] was 109%; in assay [2], 140%; in assay [3] it was 119%; in assay [4], 107%; in [5] it was 106%; in assay [6], -10.6% (active). Also, the growth is 57.3% in [7], 113% in assay [8], 135% in [9] and 123% in assay [10].

Regarding `Clc1ccccc1N=Cc1ccc2c(c1)OCO2`, the growth was 108% in assay [1]; 105% in [2]; 110% in assay [3]; 110% in assay [4]; 116% in assay [5]; 80.3% in [6]. Moreover, the growth was 98.2% in assay [7], 104% in assay [8], 109% in [9] and 112% in [10].

`NC(=O)CC1(c2ccccc2)CCCCC1`: the growth in [1] was 103%; in assay [2] it was 110%; in assay [3], 90.9%; in assay [4] it was 102%; in assay [5] it was 104%; in assay [6], 96%. For the same molecule, the growth in [7] was 116%; in [8], 97.1%; in assay [9] it was 103%; in assay [10], 107%.

With `Cc1c(Cl)cccc1NC(=O)c1sc2nc3c(cc2c1N)C(=O)CCC3`, the growth is 16.4% in assay [1]; 55.8% in assay [2]; 27.8% in assay [3]; 34% in [4]; 4.71% (active) in assay [5]; -28.4% (active) in assay [6]. The growth in assay [7] was 16.7%; in assay [8], 37.7%; in assay [9], -30% (active); in [10] it was -17.7% (active).

Take `CCOC(=O)c1ccoc1`: the growth in [1] was 103%; in assay [2] it was 101%; in assay [3], 85.1%; in assay [4], 97.8%; in [5] it was 101%; in assay [6], 91.1%. Further, the growth in assay [7] is 96.9%; in [8] it was 99.1%; in [9], 101%; in assay [10] it was 109%.

Take `CS(=O)(=O)Nc1ccc(Nc2c3ccccc3nc3cc([N+](=O)[O-])ccc23)cc1`: the growth in assay [1] was 1.7% (active); in assay [2] it was 0.761% (active); in assay [3] it was 62.6%; in assay [4], 19.2%; in [5], 0.406% (active); in assay [6], -51.5% (active). The growth in assay [7] was 16.5%; in [8] it was 6.96% (active); in assay [9], 17.1%; in assay [10], 8.04% (active).

Consider `CCN(CC)CCOc1nc2ccc(OC)cc2c2c1-c1ccc(OC)cc1C2=O`, for which the growth in assay [1] is -30.5% (active); in assay [2], 16.5%; in [3] it was -13.2% (active); in [4], 6.96% (active); in assay [5], -75.4% (active); in assay [6], -89.2% (active). Further, the growth in assay [7] was -67.2% (active); in [8], 26%; in assay [9] it was 15.3%; in assay [10] it was -70.3% (active).

For `COc1cc(NC(=O)CCSc2nc3ccc(Cl)cc3c(=O)n2Cc2ccccc2)cc(OC)c1OC`, the growth in assay [1] is 93.5%; in assay [2] it was 31.1%; in [3] it was 83.1%; in assay [4], 57.2%; in assay [5], 81.8%; in assay [6], -9.19% (active). In addition, the growth is 59.3% in assay [7], 93.2% in assay [8], 107% in assay [9] and 108% in [10].

For `Cc1cc2c(C)c3cc(C)c(N)cc3nc2cc1N`, the growth in assay [1] was 17.1%; in [2], 10.1%; in assay [3] it was -12.5% (active); in [4], 3.24% (active); in assay [5], -20.5% (active); in assay [6], -49.4% (active). For the same molecule, the growth was 4.93% (active) in assay [7], 28% in assay [8], 1.41% (active) in [9] and 10.6% in assay [10].

As for `O=C(Nc1cccc(-n2cc(-c3ccncc3)c(-c3ccc(O)c(Cl)c3)n2)c1)c1ccc(N2CCOCC2)c(C(F)(F)F)c1`, the growth in assay [1] is 42.2%; in assay [2] it was 85.8%; in assay [3], 44.5%; in assay [4] it was 41.5%; in assay [5], 11.6%; in assay [6] it was 35.6%. Further, the growth in [7] is 22.9%; in [8], 8.9% (active); in assay [9] it was 51.2%; in [10] it was 62.7%.

`COc1cc(Cl)cc(-c2nn(-c3cccc(NC(=O)Nc4ccc(Cl)c(C(F)(F)F)c4)c3)cc2-c2ccncc2)c1`: the growth in assay [1] was 0.301% (active); in assay [2], -2.82% (active); in assay [3], 18.7%; in assay [4], 13.5%; in assay [5], 2.76% (active); in assay [6] it was -10.4% (active). For the same molecule, the growth in assay [7] was 5.2% (active); in assay [8] it was -4.76% (active); in [9], -48.3% (active); in [10] it was 15.2%.

As for `CN(C)CCN1C(=O)c2cccc3c(-c4ccc5ncn(C6CCCCC6)c5c4)ccc(c23)C1=O`, the growth was 30.5% in assay [1]; 25.1% in [2]; 25.3% in [3]; 23.4% in assay [4]; 1.4% (active) in assay [5]; 4.65% (active) in [6]. The growth in assay [7] is 3.34% (active); in assay [8] it was 19.1%; in assay [9], 8.59% (active); in assay [10], 27%.
